Experiment [1] is described as follows: Nuclear factor erythroid 2-related factor 2/antioxidant responsive element (Nrf2/ARE) small molecule agonists: qHTS cell viability counter screen in human keratinocytes (AID 1919968; active = well fitted curve in the direction sought with a large enough effect in the repeat runs; an effect the other way counts as inactive or inconclusive; also: nearly all actives have a fitted effect of over 55% in size). The procedure, abridged:
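Viability counter-screen: KeratinoSens reporter cells, DMSO-delivered compounds, 23 h at 37 C, CellTiter-Fluor fluorescence.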
(Quantitative high-throughput screening tests each substance at several concentrations.)

A short description of experiment [2]: Nuclear factor erythroid 2-related factor 2/antioxidant responsive element (Nrf2/ARE) small molecule agonists: luciferase reporter gene qHTS assay in human keratinocytes (AID 1919969). Also: nearly all actives have a fitted effect of over 35% in size. In general terms: A reporter such as luciferase makes a cellular process visible.
For experiment [3], the target named is Gonadotropin-releasing hormone receptor (Homo sapiens) (UniProt P30968). In words: Human gonadotropin-releasing hormone receptor (GnRHR) small molecule agonists, calcium flux assay in GnRHR-HEK293 cells (AID 1920063). Also: nearly all actives have a fitted effect of over 35% in size. The procedure, abridged:
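Tox21-format agonist screen using human GnRHR-expressing HEK293 cells and a fluorescent calcium dye; kinetic 3-min fluorescence reading after compound addition, 15-point concentration series run in triplicate.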
In general terms: A change in cytosolic calcium serves as a functional read-out for many receptors and channels.

In experiment [4] the target is KiSS-1 receptor (Homo sapiens) (UniProt Q969F8). In words: Human kisspeptin (KISS1R) small molecule agonists, calcium flux assay in KISS1R-HEK293 cells (AID 1920064; active = well fitted curve in the direction sought with a large enough effect in the repeat runs; an effect the other way counts as inactive or inconclusive). The procedure, abridged: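 Intracellular calcium mobilization in KISS1R-HEK293 cells was recorded by fluorescence (Ex/Em 480/540) for 3 min following compound addition to cells pre-loaded 1 h with calcium dye.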
Chain of KiSS-1 receptor (Homo sapiens) (Q969F8 whole entry, looked up): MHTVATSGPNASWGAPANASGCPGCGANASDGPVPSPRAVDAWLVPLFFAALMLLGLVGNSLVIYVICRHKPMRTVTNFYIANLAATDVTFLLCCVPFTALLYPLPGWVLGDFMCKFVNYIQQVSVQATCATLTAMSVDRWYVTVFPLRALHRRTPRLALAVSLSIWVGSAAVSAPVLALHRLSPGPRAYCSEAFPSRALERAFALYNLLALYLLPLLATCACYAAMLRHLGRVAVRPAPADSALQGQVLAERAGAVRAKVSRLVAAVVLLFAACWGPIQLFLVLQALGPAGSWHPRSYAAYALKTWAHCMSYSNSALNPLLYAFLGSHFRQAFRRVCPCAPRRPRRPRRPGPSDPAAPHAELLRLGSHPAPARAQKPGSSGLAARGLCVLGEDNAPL

A short description of experiment [5]: G protein-coupled receptor (GPCR) small molecule agonists, calcium flux assay: HEK293 wild type cell line counter screen (AID 1920065). The procedure, abridged: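 In this agonist-mode screen, ATP is the positive control and DMSO the vehicle. Cells grow 18 h before a 1 h dye incubation at 37 C; signal is taken at Ex/Em 480/540 over 3 min.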
Experiment [6] in a line: p53 small molecule agonists, cell-based qHTS assay with human liver microsomes (AID 1963577). The procedure, abridged: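 Fluorescence of the beta-lactamase reporter in p53RE-bla cells, detected with LiveBLAzer substrate (2 h, room temperature, dark), served as the read-out after 16 h compound exposure at 37 C with human liver microsomes and NADPH, each 0.5 mg/mL final.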

A short description of experiment [7]: p53 small molecule agonists, cell-based qHTS assay with rat liver microsomes (AID 1963578). The procedure, abridged: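 Cells carrying a p53 response element–beta-lactamase reporter were plated and rested 5 h, then dosed with compound in DMSO plus rat liver microsomes and NADPH, each at 0.5 mg/mL final. After 16 h at 37 C, LiveBLAzer substrate was added for 2 h.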

Experiment [8] is described as follows: p53 small molecule agonists, cell-based qHTS assay with human liver microsomes: qHTS cell viability counter screen (AID 1963579). Also: nearly all actives have a fitted effect of over 45% in size. The procedure, abridged: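 Cytotoxicity counter screen: p53RE-bla, 4,000 cells/well; 5 h settle, 37 C/5% CO2; cpd + HLM 0.5 mg/mL + NADPH 0.5 mg/mL (final); 16 h, 37 C; CellTiter-Glo, 30 min RT, luminescence.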
The nature of experiment [9]: p53 small molecule agonists, cell-based qHTS assay with rat liver microsomes: qHTS cell viability counter screen (AID 1963580). Also: nearly all actives have a fitted effect of over 45% in size. Also: potency is read from the fitted curve at half-maximal effect. The procedure, abridged: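 In HCT-116 cells carrying a p53 response element-bla reporter, compounds were metabolically activated in situ by rat liver microsomes with NADPH over 16 h. Cell ATP content then served as the cytotoxicity measure.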

Experiment [10] in a line: p53 small molecule agonists, cell-based qHTS assay: qHTS cell viability counter screen (AID 1963581). Also: nearly all actives have a fitted effect of over 45% in size. The procedure, abridged:
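Compounds are pinned onto HCT-116 p53RE-bla cells and left 16 h at 37 C. Following the reporter FRET read, ATP is quantified by CellTiter-Glo luminescence after 30 min at room temperature.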

Experiment [11] is described as follows: p53 small molecule agonists, cell-based qHTS assay (AID 1963582; active = well fitted activation curve with a large enough effect in the signal ratio in the repeat runs, not every such curve was filed as active; the % refers to the signal ratio). The procedure, abridged:
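Agonist activity was scored from beta-lactamase FRET fluorescence in p53RE-bla cells treated 16 h at 37 C with compounds in DMSO, substrate incubation being 2 h at room temperature.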

Experiment [12] has as its target 5-hydroxytryptamine receptor 2A (Homo sapiens) (UniProt P28223). The experiment is described as follows: 5-hydroxytryptamine receptor 2A (HTR2A) small molecule antagonists, cell-based qHTS assay (AID 1963586). Also: nearly all actives have a fitted effect of over 45% in size. The procedure, abridged:
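Antagonist-mode intracellular calcium assay: DOI (4 nM) added after 5 min compound pre-incubation at room temperature to dye-loaded HTR2A-CHO cells. Fluorescence followed for 3 min, sampled every second.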

For experiment [13] the target is unchanged. In words: 5-hydroxytryptamine receptor 2A (HTR2A) small molecule agonists, cell-based qHTS assay (AID 1963587). Also: nearly all actives have a fitted effect of over 30% in size. The procedure, abridged: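 HTR2A-CHO cells, plated 18 h at 37 C/5% CO2, dye-loaded 1 h at 37 C; compounds in DMSO added by pin tool (agonist mode). Intracellular calcium flux read as kinetic fluorescence on FDSS over 2 min at 1 s intervals.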

The target of experiment [14] is Muscarinic acetylcholine receptor M1 (Homo sapiens) (UniProt P11229). The experiment is described as follows: Cholinergic receptor muscarinic 1 (CHRM1) small molecule antagonists, cell-based qHTS assay (AID 1963588). Also: nearly all actives have a fitted effect of over 40% in size. The procedure, abridged: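 CHRM1-CHO calcium-flux assay, antagonist mode. Cells were seeded 18 h, dye-loaded 1 h at 37 C and given compound for 5 min at RT, then acetylcholine was added at 50nM. FDSS fluorescence was read 3 min; 15 concentrations, three runs.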
Chain of Muscarinic acetylcholine receptor M1 (Homo sapiens) (P11229 whole entry, looked up): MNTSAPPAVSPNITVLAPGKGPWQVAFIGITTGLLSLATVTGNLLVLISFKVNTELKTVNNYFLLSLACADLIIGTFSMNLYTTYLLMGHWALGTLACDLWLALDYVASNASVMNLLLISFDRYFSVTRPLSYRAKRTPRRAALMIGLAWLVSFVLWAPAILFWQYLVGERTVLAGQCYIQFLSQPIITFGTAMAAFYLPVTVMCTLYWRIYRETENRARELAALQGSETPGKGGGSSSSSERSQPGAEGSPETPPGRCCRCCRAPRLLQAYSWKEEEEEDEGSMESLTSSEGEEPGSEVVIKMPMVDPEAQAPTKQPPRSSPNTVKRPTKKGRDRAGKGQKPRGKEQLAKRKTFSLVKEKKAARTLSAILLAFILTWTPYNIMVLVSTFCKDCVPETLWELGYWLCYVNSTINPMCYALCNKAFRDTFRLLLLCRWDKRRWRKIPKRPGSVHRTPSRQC

Experiment [15] shares this target. In words: Cholinergic receptor muscarinic 1 (CHRM1) small molecule agonists, cell-based qHTS assay (AID 1963589). Also: nearly all actives have a fitted effect of over 35% in size. The procedure, abridged: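 Stable CHRM1-CHO cells (human receptor) were incubated 18 h, dye-loaded for 1 h at 37 C and exposed to test compounds for agonist activity, with calcium-dependent fluorescence followed kinetically.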
Experiment [16] can be described thus: cAMP Responsive Elements (CRE) small molecule agonists, cell-based qHTS assay (AID 1963590). The procedure, abridged:
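FRET-based beta-lactamase readout (LiveBLAzer B/G, 2 h RT) quantified CRE activation in HEK 293T CRE-bla cells after 3 h treatment with DMSO-dissolved compounds.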

Experiment [17] can be described thus: cAMP Responsive Elements (CRE) small molecule antagonists, cell-based qHTS assay (AID 1963591; active = well fitted inhibition curve with a large enough effect in the signal ratio in the repeat runs, not every such curve was filed as active; the % refers to the signal ratio). The procedure, abridged: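 qHTS in CRE-bla HEK 293T cells: compound in DMSO, then 0.25 uM NKH477 (final), 3 h at 37 °C/5% CO2; beta-lactamase FRET read-out after 2 h substrate incubation.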
Experiment [18] concerns the target D(2) dopamine receptor (Homo sapiens) (UniProt P14416). The experiment is described as follows: Dopamine D2 receptor (DRD2) small molecule agonists, cell-based qHTS assay (AID 1963594). Also: nearly all actives have a fitted effect of over 35% in size. The procedure, abridged:
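HEK293 cells stably expressing DRD2 were cultured 24 h at 37 C, then given Ro20-1724 (0.1 mM final) and compounds for 10 min at room temperature. NKH477 (200nM) was then added for 30 min. cAMP was read by HTRF.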

Experiment [19] shares this target. The experiment is described as follows: Dopamine D2 receptor (DRD2) small molecule antagonists, cell-based qHTS assay (AID 1963595; active = well fitted inhibition curve with a large enough effect in the signal ratio in the repeat runs, with a control signal flat; the % refers to the signal ratio). The procedure, abridged:
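Cells were plated and grown for 24 h at 37 °C. Ro20-1724 (0.1 mM final) went in first, then compound for 10 min. NKH477 (200 nM) with quinpirole (12 nM) followed for 30 min at RT, then HTRF detection reagents for 1 h.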

The target in experiment [20] is Beta-2 adrenergic receptor (Homo sapiens) (UniProt P07550). In words: Adrenergic beta2 receptor (ADRB2) small molecule antagonists, cell-based qHTS assay (AID 1963592). Also: series mostly up to about 92 µM; nearly all actives have a fitted effect of over 50% in size. The procedure, abridged:
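Cells (CHO, stable ADRB2 overexpression) incubated 18-20hr at 37C; compounds added from DMSO; agonist mix (1nM isoproterenol, 100uM IBMX, 25uM Ro-20-1724) added; 0.5hr RT; d2-cAMP and anti-cAMP-cryptate added; 1hr RT; 665/615 nm read.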

Values without a mark were called inactive. Records with an inconclusive call do not appear. Active and inactive are the calls of the source. Unless noted, calls follow the shape of the full dose curve.
% is scaled to controls: 0 for no effect and ±100 for the full control effect.

Chain of Gonadotropin-releasing hormone receptor (Homo sapiens) (P30968 whole entry, looked up): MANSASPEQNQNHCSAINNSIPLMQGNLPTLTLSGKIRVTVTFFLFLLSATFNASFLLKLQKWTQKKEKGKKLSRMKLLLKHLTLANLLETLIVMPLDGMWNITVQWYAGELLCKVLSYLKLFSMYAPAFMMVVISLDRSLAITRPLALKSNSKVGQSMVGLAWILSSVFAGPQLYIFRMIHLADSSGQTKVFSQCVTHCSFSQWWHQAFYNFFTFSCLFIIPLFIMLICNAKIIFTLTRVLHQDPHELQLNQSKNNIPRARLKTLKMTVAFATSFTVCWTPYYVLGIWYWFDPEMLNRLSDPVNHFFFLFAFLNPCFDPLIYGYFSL
Chain of D(2) dopamine receptor (Homo sapiens) (P14416 whole entry, looked up): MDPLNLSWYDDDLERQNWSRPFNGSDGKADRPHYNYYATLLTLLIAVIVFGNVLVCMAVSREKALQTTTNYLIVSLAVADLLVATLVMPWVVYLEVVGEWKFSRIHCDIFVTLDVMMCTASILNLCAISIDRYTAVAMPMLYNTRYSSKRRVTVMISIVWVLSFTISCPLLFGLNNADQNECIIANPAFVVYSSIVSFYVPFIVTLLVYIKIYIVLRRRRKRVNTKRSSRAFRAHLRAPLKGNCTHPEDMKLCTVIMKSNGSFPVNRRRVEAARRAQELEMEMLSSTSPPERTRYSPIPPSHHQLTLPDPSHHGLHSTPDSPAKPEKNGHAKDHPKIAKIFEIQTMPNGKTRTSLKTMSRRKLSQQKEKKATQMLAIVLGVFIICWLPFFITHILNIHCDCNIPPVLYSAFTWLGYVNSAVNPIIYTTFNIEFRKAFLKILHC
Chain of 5-hydroxytryptamine receptor 2A (Homo sapiens) (P28223 whole entry, looked up): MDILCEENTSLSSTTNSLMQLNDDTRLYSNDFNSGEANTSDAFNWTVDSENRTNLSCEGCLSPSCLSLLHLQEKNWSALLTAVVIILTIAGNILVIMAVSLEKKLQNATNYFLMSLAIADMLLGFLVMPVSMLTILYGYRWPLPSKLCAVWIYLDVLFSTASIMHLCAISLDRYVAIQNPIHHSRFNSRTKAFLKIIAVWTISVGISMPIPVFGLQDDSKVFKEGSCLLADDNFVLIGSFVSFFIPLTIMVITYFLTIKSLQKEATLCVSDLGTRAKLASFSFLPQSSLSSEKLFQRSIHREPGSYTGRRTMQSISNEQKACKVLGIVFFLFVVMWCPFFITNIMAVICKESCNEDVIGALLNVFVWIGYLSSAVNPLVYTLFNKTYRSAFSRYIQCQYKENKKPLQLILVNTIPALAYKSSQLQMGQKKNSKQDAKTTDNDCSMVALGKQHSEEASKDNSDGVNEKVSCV
Chain of Beta-2 adrenergic receptor (Homo sapiens) (P07550 whole entry, looked up): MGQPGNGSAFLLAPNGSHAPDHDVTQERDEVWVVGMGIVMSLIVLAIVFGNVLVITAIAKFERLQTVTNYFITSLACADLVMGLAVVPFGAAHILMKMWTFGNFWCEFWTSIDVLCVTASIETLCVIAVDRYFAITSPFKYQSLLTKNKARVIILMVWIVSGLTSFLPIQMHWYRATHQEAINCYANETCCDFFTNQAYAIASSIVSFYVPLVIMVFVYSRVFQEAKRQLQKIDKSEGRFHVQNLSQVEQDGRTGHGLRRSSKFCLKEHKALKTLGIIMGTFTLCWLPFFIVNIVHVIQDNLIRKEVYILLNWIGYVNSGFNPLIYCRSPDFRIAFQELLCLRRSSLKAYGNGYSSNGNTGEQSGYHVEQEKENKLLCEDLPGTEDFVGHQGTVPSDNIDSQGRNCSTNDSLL

As to `Cc1c(Cl)cccc1[N+](=O)[O-]`, the Potency entry in [1], in [2], in [3], in experiment [6], in experiment [7] and in experiment [8] was “inactive” throughout. Besides, the Potency result in [9], in experiment [10], in experiment [11], in experiment [12], in [13] and in experiment [14] was “inactive” each time. The Potency entry in [15], in experiment [16], in experiment [17], in experiment [18] and in [19] was “inactive” each time. The outcome in [4] and in experiment [5] was inactive.

`NCC(=O)CCC(=O)O`: the Potency entry in experiment [1], in [2], in [3], in experiment [6], in experiment [7] and in experiment [8] was “inactive” throughout. The Potency result in experiment [9], in experiment [10], in experiment [11], in experiment [12], in [13] and in [14] was “inactive” in each case. For the same compound, the Potency entry in experiment [15], in experiment [16], in experiment [20], in experiment [18] and in [19] was “inactive” each time. In addition, the outcome in [4] and in experiment [5] was inactive.

On to `CCCCOCC`, for which the Potency result in experiment [1], in [2], in experiment [3], in experiment [6], in experiment [7] and in experiment [8] was “inactive” each time. In addition, the Potency entry in [10], in experiment [11], in experiment [12], in [13], in experiment [14] and in experiment [15] was “inactive” in each case. In addition, the Potency result in [16], in [17], in experiment [20], in experiment [18] and in [19] was “inactive” throughout. The result in experiment [4] and in experiment [5] was inactive. Besides, the Potency in experiment [9] is 1.62 µM (active).

As for `CCOC(=O)CCCCCCCCC(=O)OCC`, the Potency result in [1], in [2], in [3], in experiment [6], in experiment [7] and in experiment [8] was “inactive” each time. Moreover, the Potency result in experiment [9], in experiment [10], in [11], in experiment [12], in [13] and in [14] was “inactive” in each case. Moreover, the Potency result in [15], in [16], in [17], in experiment [20] and in experiment [19] was “inactive” each time. The outcome in [4] and in experiment [5] was inactive.

With `CCCCCCCCCCCCCCN(C)C`, the activity change, negative = cytotoxicity in experiment [1] was 2.19% [at 19 µM]; in experiment [8], 6.35% [at 13.5 µM]; in experiment [9], -0.358% [at 13.5 µM]; in [10], 1.73% [at 13.5 µM]. Further, the activity, positive = activation in [2] is 2.64% [at 19 µM]. The activity change in experiment [3] is -0.071% [at 11.8 µM, active compounds read high]. Also, the activation was 2.68% [at 15.8 µM] in experiment [4]; -0.129% [at 11.8 µM] in [5]; -0.299% [at 13.5 µM] in [6]; -1.12% [at 13.6 µM] in experiment [7]; -0.74% [at 13.5 µM] in experiment [11]; 12% [at 15.9 µM] in [13]. For the same compound, the activation in experiment [15] is 0.401% [at 15.8 µM]; in experiment [16], -0.847% [at 19 µM]; in [18] it was 0.215% [at 19 µM]. Besides, the activity, negative = inhibition in experiment [12] was 2.96% [at 12.7 µM]; in [14], 5.47% [at 12.6 µM]. Besides, the activity change, negative = inhibition in experiment [17] was -9.63% [at 18.9 µM]; in experiment [19], -0.238% [at 18.9 µM].

The values above are taken from PubChem BioAssay (Tox21).
